Source: PubChem BioAssay
Active and inactive are the calls of the source.

Tests used:
[1] = A549 cell viability effects, profiling panel, calcein-AM fluorescence, 48 h, basal (AID 1162); conditions: higher = more signal
[2] = adipocyte viability effects, profiling panel, cell-based, 3T3-L1 adipocytes, calcein-AM fluorescence, 48 h, basal (AID 1163); conditions: 3T3-L1 adipocytes viability, higher = more signal
[3] = HepG2 cell viability effects, profiling panel, calcein-AM fluorescence, 48 h, basal (AID 1164); conditions: higher = more signal
[4] = MM1S cell viability effects, profiling panel, calcein-AM fluorescence, 48 h, basal (AID 1165); conditions: higher = more signal;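 note: viability of MM1S multiple myeloma cells under basal unstimulated conditions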
[5] = basal RPMI8226 viability, no added stimulus, profiling panel, cell-based, calcein-AM fluorescence, 48 h, PK04 Diversity Set (AID 1166); conditions: RPMI8226 myeloma viability, higher = more signal;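 note: cells grown under basal conditions without added stimulus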
[6] = basal HepG2 mitochondrial membrane potential changes, profiling panel, cell-based, JC-1 fluorescence, 24 h, 100 nL compound (AID 1167); conditions: higher = more signal
[7] = basal 3T3-L1 adipocyte mitochondrial potential changes, profiling panel, cell-based, JC-1 fluorescence, 3T3-L1 adipocytes, 24 h, 100 nL compound (AID 1168); conditions: JC-1 mitochondrial fluorescence, higher = more signal, called active from +8 up or from −8 down
[8] = basal RPMI8226 mitochondrial membrane potential changes, profiling panel, cell-based, JC-1 fluorescence, 24 h, 100 nL compound (AID 1169); conditions: RPMI8226 myeloma, JC-1 mitochondrial potential fluorescence, higher = more signal
[9] = basal MM1S mitochondrial membrane potential changes, profiling panel, cell-based, JC-1 fluorescence, 24 h, 100 nL compound (AID 1170); conditions: higher = more signal
[10] = A549 lung cancer cell viability effects, profiling panel, resazurin fluorescence, 24 h, PK04 Diversity Set (AID 1171); conditions: higher = more signal, called active from +8 up or from −8 down
Note: test concentration not given here.

| Structure (SMILES) | z-score [1] | z-score [2] | z-score [3] | z-score [4] | z-score [5] | z-score [6] | z-score [7] | z-score [8] | z-score [9] | z-score [10] |
| --- | --- | --- | --- | --- | --- | --- | --- | --- | --- | --- |
| COc1cccc([C@@H]2[C@@H](C)CC[C@H]3C(=O)N(C)[C@@H](C(C)C)C(=O)N23)c1 | 0.908 | 0.323 | 0.445 | 0.344 | 1.44 | 0.0824 | 0.517 (inactive) | -0.338 | 0.64 | 0.65 (inactive) |
| C=CCC(OC(C)=O)[C@@H]1[C@@H](N(Cc2ccc(-c3ccccc3)cc2)C(=O)c2ccc(C)cc2)c2cc(OCCCO)ccc2N1C(=O)c1ccc(-c2ccccc2)cc1 (stereo not given in full) | 3.37 | 0.626 | 1.87 | -0.732 | 0.887 | 4.05 | 1 (inactive) | -0.454 | 1.22 | 2.47 (inactive) |
| C=C(C(=O)CC[C@H](OC(=O)c1ccccc1-c1ccccc1C(=O)O)c1ccc(CO)o1)C(C)C | -0.473 | -0.284 | -0.396 | -0.263 | 0.0025 | -0.906 | -0.244 (inactive) | 0.374 | 0.668 | 0.529 (inactive) |
| O=C1O[C@H](c2ccccc2)[C@H](c2ccccc2)N2[C@H]1[C@@H](C(=O)NC[C@H](O)c1ccccc1)[C@]1(C(=O)Nc3ccc(C#CC4(O)CCCCCC4)cc31)[C@H]2c1ccc(OCCO)cc1 | -1.2 | 0.694 | 0.643 | -1.29 | -0.587 | -1.32 | 1.78 (inactive) | -0.842 | -0.469 | 0.132 (inactive) |
| O=C1O[C@@H](c2ccccc2)[C@@H](c2ccccc2)N2[C@@H](c3ccccc3OCCO)[C@]3(C(=O)Nc4ccc(C#CC5=CCCCC5)cc43)[C@@H](C(=O)O)[C@H]12 | -1 | 1.61 | -0.992 | -3.39 | -4.65 | -3.81 | 4.74 (inactive) | -1.07 | -0.999 | 0.289 (inactive) |
| O=C1OCCC/C=C\[C@H]2OC34C=CCN(CCN5CCOCC5)C(=O)[C@H]3N(CCCCCO)C(=O)[C@@H]4C12 (stereo not given in full) | 0.739 | 0.216 | -0.123 | 1.1 | -0.0521 | -1.04 | 0.348 (inactive) | 0.329 | -0.102 | -0.254 (inactive) |
| CCCC=C(CCC)[C@@H](NS(=O)(=O)c1cccc(C(F)(F)F)c1)c1ccc(C(=O)OC)cc1 | -0.336 | -0.0748 | -1.07 | -0.008 | -0.341 | -1.25 | -0.413 (inactive) | 0.0542 | -1.04 | 0.206 (inactive) |
| O=C(N1CCCCC1)[C@@]1(CCS(=O)(=O)c2ccccc2)N=C(c2ccc(OCCCO)cc2)O[C@H]1c1ccccc1 | -1.35 | 1 | -1.12 | -2.25 | -3.55 | 2 | -0.751 (inactive) | -0.72 | -2.09 | -0.908 (inactive) |
| COC(=O)Cn1c(C(=O)N2CCCC2)cc2c1C[C@H]1CN(C(=O)c3ccccc3)[C@@](Cc3ccccc3)(C(=O)OC)[C@@H]21 | -0.162 | 0.0052 | 0.513 | 0.875 | -0.256 | 0.876 | 0.385 (inactive) | -0.0618 | -1.25 | 0.359 (inactive) |
| CCC#CCN(Cc1ccccc1Br)[C@H](/C=C/c1ccccc1)[C@@H](O)Cc1ccccc1 | 0.178 | -0.0581 | -0.124 | -0.227 | -2.42 | -2.35 | -1.44 (inactive) | -0.608 | -0.32 | 1.36 (inactive) |
| COc1ccc([Si](C)(C)[C@H]2[C@H](CC(=O)N(CCO)Cc3ccccc3)O[C@@]3(C(=O)N(C)c4ccccc43)[C@@H]2C)cc1 | -0.836 | 0.899 | -1.12 | -1.84 | -3.42 | -0.433 | 0.505 (inactive) | -0.965 | -0.176 | 0.221 (inactive) |
| CCN1C(C)=C(C(=O)OC)[C@@H](c2ccccc2)N2C(=O)[C@](O)(C(=O)OC)[C@@H](c3ccccc3)C(C(=O)c3ccccc3)=C12 | 0.804 | 0.439 | 0.534 | 0.144 | -0.623 | 4.64 | 0.454 (inactive) | -0.602 | 0.229 | 2.64 (inactive) |
| CCCC=C(CCC)[C@@H](NC(=O)c1ccccc1)c1ccccc1 | -0.956 | -0.551 | 0.46 | -0.0621 | -0.246 | -3.04 | 0.177 (inactive) | -0.017 | -1.49 | 0.215 (inactive) |
| O=C1OCC=C[C@H]2OC34C=CCN(Cc5ccccc5)C(=O)[C@H]3N(CCCCCO)C(=O)[C@@H]4[C@@H]12 (stereo not given in full) | 0.16 | 2.65 | -0.566 | -0.231 | -0.166 | 0.00385 | 1.45 (inactive) | 1.27 | 1.72 | -0.208 (inactive) |
| C/C(=N\O)C(=O)NCCCCCNC(=O)OCc1ccccc1 | 1.3 | 0.895 | 0.206 | 0.476 | 0.239 | 1.09 | 0.334 (inactive) | -0.561 | 1.24 | 0.707 (inactive) |
| O=C1O[C@@H](c2ccccc2)[C@@H](c2ccccc2)N2[C@@H](c3ccc(OCCO)cc3)[C@]3(C(=O)Nc4ccc(C#CCCO)cc43)[C@@H](C(=O)N3CCN(c4ncccn4)CC3)[C@H]12 | 0.848 | 0.38 | -0.17 | 0.0057 | 0.442 | 0.0349 | 1.88 (inactive) | -0.623 | 0.173 | 0.293 (inactive) |
| COc1cc(CO)cc(I)c1O[C@H]1C=C(C(=O)NCCO)C[C@@H](N(CC2CCCCC2)C(=O)c2cc3ccccc3oc2=O)[C@@H]1O | 0.846 | -0.5 | 0.206 | 1.01 | -1.1 | 0.919 | -0.294 (inactive) | -0.806 | -0.467 | -0.206 (inactive) |
| C[C@@H]1CC[C@H]2C(=O)N3[C@@H](CC[C@@H](C)[C@@H]3c3cccc(N4CCOCC4)c3)C(=O)N2[C@H]1c1cccc(N2CCOCC2)c1 | 0.197 | 1.3 | -0.894 | 0.467 | -0.267 | 1.03 | 0.543 (inactive) | -0.685 | 0.713 | 1.05 (inactive) |
| COC(=O)C1=CC(c2ccc(CO)cc2)=CC(c2cccs2)N(Cc2cccc(OC(F)(F)F)c2)C=C1C(=O)OC (stereo not given) | -0.425 | 0.531 | -0.282 | -1.63 | -2.08 | -0.908 | -1.25 (inactive) | -0.838 | -0.459 | -0.0711 (inactive) |
| COc1ccc(C(=O)Nc2ccc(CN3C(=O)[C@]4(O[C@H](CCn5cc(CCO)nn5)[C@@H]([Si](C)(C)c5ccc(OC)cc5)[C@@H]4C)c4ccccc43)cc2)cc1 | -3.11 | -0.616 | -4.54 | -2.68 | -4.37 | 1.17 | 1.3 (inactive) | -1.1 | -1.8 | -3.05 (inactive) |
| COc1ccc([C@H]2C[C@H]3C(Br)=C[C@]2(OC)C(=O)[C@]32CO2)cc1 | -0.909 | -0.105 | -1.19 | -2.1 | -0.393 | -2.15 | -0.414 (inactive) | -1.07 | -0.717 | 0.596 (inactive) |
| CCCC[C@@H]1C[C@H]1[C@@H](NC(=O)c1ccccc1)c1ccccc1C(F)(F)F | -0.407 | 0.128 | -0.0379 | -1.69 | -0.947 | -1.06 | -0.895 (inactive) | -0.472 | -0.573 | 2.38 (inactive) |
| O=C1OCCC=C[C@H]2OC34C=CCN(Cc5ccccc5)C(=O)[C@H]3N(CCO)C(=O)[C@@H]4C12 (stereo not given in full) | -0.0905 | 1.64 | -0.781 | 0.918 | -0.125 | 0.207 | 0.903 (inactive) | 0.374 | 0.183 | -0.727 (inactive) |
| C[C@H]1NC(=O)[C@@H](C)NC(=O)[C@@]23C(=O)N[C@@H](Cc4ccccc4)C2[C@H](C)[C@@]2(C)O[C@H]2C3/C=C/C/C=C\CNC1=O (stereo not given in full) | 0.0575 | 0.43 | 0.205 | -0.0933 | -0.0009 | 1.24 | 0.408 (inactive) | -0.266 | 1.66 | 0.381 (inactive) |
| CCCCO[C@H]1C[C@H]2C(Br)=C[C@@]1(CO)C(=O)[C@]21CO1 | 0.491 | 0.53 | -0.337 | -0.997 | -0.545 | 0.76 | 1.33 (inactive) | -1.12 | 0.149 | 0.6 (inactive) |
| CCCN1C(=O)[C@@]2(CCS(=O)(=O)c3ccccc3)N=C(c3ccc(OCCCO)cc3)O[C@H]2c2ccccc21 | -1.3 | 2.41 | -0.64 | -0.454 | -3.68 | 0.241 | 0.535 (inactive) | -1.31 | -0.148 | -1.33 (inactive) |
| C=C[C@H](OC)[C@@H](OC(=O)Nc1ccc(SC)cc1)c1ccc(O)c(F)c1 | 0.137 | 0.0047 | -0.14 | -0.913 | -1.07 | -2.33 | 3.02 (inactive) | -1.09 | -0.75 | -0.538 (inactive) |
| CO[C@H]1O[C@H](CO)[C@@H](OC(=O)Nc2ccc3c(c2)OCO3)[C@H](OC(=O)Nc2ccccc2)[C@@H]1OC(=O)Nc1ccccc1 | -0.279 | -0.0955 | -1.27 | -2 | -1.66 | -1.17 | 0.157 (inactive) | -0.611 | -0.191 | -1.57 (inactive) |
| COC(=O)Cn1c(C(=O)N2CCCC2)cc2c1C[C@H]1CN(C(=O)c3ccccc3)[C@@](Cc3ccc(OC)cc3)(C(=O)OC)[C@@H]21 | -0.643 | -0.574 | 0.0447 | -1.72 | -2.24 | 1.49 | -1.1 (inactive) | -0.623 | -1.95 | -1.09 (inactive) |
